{
  "source": "PubChem BioAssay AID1159602",
  "about": "(The Scripps Research Institute Molecular Screening Center, 2016)",
  "note": "The whole screen tested about 22,000 compounds, of which about 220 (1%) were called active. Rule as the data show it: active = inhibition above about 35%; inactive = the rest. Only a selection was taken, and actives are over-represented in it overall.",
  "data": [
    {"biological_target": "Mitogen-activated protein kinase kinase kinase 5 (Homo sapiens) (UniProt Q99683)", "sequence (Q99683 whole entry, looked up)": "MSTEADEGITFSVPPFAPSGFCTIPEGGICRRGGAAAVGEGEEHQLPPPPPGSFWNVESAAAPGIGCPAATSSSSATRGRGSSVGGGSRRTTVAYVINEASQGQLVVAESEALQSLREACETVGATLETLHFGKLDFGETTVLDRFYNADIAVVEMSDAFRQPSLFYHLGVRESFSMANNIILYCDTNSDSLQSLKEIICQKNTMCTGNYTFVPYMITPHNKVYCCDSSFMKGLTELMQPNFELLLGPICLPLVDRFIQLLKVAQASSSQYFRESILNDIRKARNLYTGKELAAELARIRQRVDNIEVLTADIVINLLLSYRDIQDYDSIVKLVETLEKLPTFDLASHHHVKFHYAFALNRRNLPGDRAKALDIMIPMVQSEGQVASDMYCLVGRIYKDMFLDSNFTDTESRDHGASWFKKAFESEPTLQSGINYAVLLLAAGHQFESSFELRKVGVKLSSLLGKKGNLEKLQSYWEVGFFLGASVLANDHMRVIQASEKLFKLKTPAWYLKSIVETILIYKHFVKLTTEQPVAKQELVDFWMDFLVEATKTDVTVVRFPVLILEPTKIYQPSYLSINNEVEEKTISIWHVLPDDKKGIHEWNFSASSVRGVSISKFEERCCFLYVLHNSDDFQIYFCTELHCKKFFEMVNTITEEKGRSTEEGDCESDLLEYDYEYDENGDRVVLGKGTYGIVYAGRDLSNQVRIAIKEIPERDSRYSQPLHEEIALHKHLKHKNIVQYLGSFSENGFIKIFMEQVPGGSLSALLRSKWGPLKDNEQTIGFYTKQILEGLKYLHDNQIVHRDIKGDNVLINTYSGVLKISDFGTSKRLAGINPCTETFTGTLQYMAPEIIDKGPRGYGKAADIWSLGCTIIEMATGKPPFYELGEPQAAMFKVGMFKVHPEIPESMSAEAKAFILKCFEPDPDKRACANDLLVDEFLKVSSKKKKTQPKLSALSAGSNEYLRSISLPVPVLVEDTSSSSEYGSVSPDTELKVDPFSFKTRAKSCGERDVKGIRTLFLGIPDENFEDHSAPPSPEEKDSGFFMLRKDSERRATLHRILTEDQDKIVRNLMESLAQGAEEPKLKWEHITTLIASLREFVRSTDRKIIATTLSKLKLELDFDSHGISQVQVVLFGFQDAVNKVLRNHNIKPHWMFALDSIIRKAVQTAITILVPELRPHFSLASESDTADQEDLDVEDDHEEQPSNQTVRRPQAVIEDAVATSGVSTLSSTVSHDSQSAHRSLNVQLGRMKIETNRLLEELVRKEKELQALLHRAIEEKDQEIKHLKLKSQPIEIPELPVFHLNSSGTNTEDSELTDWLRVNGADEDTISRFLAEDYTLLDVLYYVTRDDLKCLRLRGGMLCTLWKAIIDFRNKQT", "experiment": "blockers of MAP3K5 kinase activity – biochemical, AlphaScreen, primary screen (AID 1159602);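 also: 0% = median of compound wells and 100% = no enzyme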", "conditions": "AlphaScreen MKK6 phosphorylation by ASK1, luminescence; at 7.44 µM; active compounds read high", "values": [
      {"compound": "COc1cc2nc(Nc3ncccn3)nc(Nc3cc(OC)c(OC)c(OC)c3)c2cc1OC", "inhibition": "14.3% (inactive)"},
      {"compound": "c1ccc(Oc2ccc(Nc3nc(Nc4ccccn4)nc4c3ncn4-c3ccsc3)cc2)cc1", "inhibition": "2.93% (inactive)"},
      {"compound": "CC(C)n1cnc2c(NC3CCN(Cc4ccccc4)CC3)nc(Nc3ccc(N4CCOCC4)cc3)nc21", "inhibition": "45% (active)"},
      {"compound": "Cc1cnc(Nc2ccc(N3CCOCC3)cc2)nc1Nc1ccccc1-c1ncn[nH]1", "inhibition": "-18% (inactive)"},
      {"compound": "c1ccc(OCCNc2cc(-c3ccccc3)ncn2)cc1", "inhibition": "-16.6% (inactive)"},
      {"compound": "CNC(=O)c1ccccc1Nc1ccnc(Nc2ccc(N3CCOCC3)cc2)c1", "inhibition": "8.11% (inactive)"},
      {"compound": "O=C(c1cccnc1)N1CCCC(Nc2ccc3[nH]ncc3c2)C1", "note": "(stereo not given)", "inhibition": "-32% (inactive)"},
      {"compound": "COc1cc2nc(Cl)nc(NC3CC3)c2cc1OC", "inhibition": "-7.49% (inactive)"},
      {"compound": "O=C(Nc1cccc(Cl)c1N1CCC(N2CCCCC2)CC1)c1ccc(Br)o1", "inhibition": "9.68% (inactive)"},
      {"compound": "O=C(NCc1nc2ccncc2[nH]1)c1c(F)cccc1F", "inhibition": "-12.1% (inactive)"},
      {"compound": "c1cc(-c2cncc(N3CCOCC3)c2)nc(Nc2ccc3c(c2)OCO3)n1", "inhibition": "-4.36% (inactive)"},
      {"compound": "COc1cc(NC(=O)c2ccnc(N3CCC(N4CCOCC4)CC3)c2)cc(OC)c1OC", "inhibition": "1.9% (inactive)"},
      {"compound": "COc1cc(Nc2cc(C(=O)NCc3ccccc3)ccn2)cc(OC)c1OC", "inhibition": "2.85% (inactive)"},
      {"compound": "CC(=O)Nc1ccc(Nc2cc(C)nc(NCc3ccc4c(c3)OCO4)n2)cc1", "inhibition": "5.86% (inactive)"},
      {"compound": "COc1ccc(CCNc2cc(C)nc(NCc3ccc4c(c3)OCO4)n2)cc1", "inhibition": "15.4% (inactive)"},
      {"compound": "COc1cc(NC(=O)[C@H](N)c2ccc(F)cc2)c(F)cc1-c1cn[nH]c1", "inhibition": "8.67% (inactive)"},
      {"compound": "O=C1CCCN1CCn1cnc2c(Nc3ccc(N4CCOCC4)cc3)nc(Nc3ccccc3)nc21", "inhibition": "13.9% (inactive)"},
      {"compound": "CC(C)n1cnc2c(NC3CCN(Cc4ccccc4)CC3)nc(-c3ccc(N4CCOCC4)nc3)nc21", "inhibition": "11% (inactive)"},
      {"compound": "COc1cc(Nc2nc(C)cc(N)n2)cc(OC)c1OC", "inhibition": "-5.08% (inactive)"},
      {"compound": "CCN(CC)C(=O)C1CCCN(c2nc(Nc3ccc(NC(C)=O)cc3)c3ncn(C4CCCCC4)c3n2)C1", "note": "(stereo not given)", "inhibition": "-11% (inactive)"},
      {"compound": "O=C(NCCN1CCOCC1)C1CCN(c2ccc(Nc3ccccc3)nn2)CC1", "inhibition": "6.22% (inactive)"},
      {"compound": "COc1cc2nc(N3CCN(c4ccccn4)CC3)nc(NCc3nc4ccccc4[nH]3)c2cc1OC", "inhibition": "-8.78% (inactive)"},
      {"compound": "Cc1cc(NCc2nc3ccccc3[nH]2)nc(N2CCOCC2)n1", "inhibition": "-7.53% (inactive)"},
      {"compound": "NC(=O)c1ccc(-c2nc(NCCO)c3ncn(-c4ccsc4)c3n2)cc1", "inhibition": "0.26% (inactive)"},
      {"compound": "O=C1CCCN1CCn1cnc2c(NC3CC3)nc(NCc3ccc4c(c3)OCO4)nc21", "inhibition": "-15.8% (inactive)"},
      {"compound": "COc1ccc(-c2cnc3ccc4ccccc4c3c2)cc1", "inhibition": "-3.77% (inactive)"},
      {"compound": "CCN(CC)C(=O)C1CCCN(c2nc3ncnc(NCCN4CCOCC4)c3[nH]2)C1", "note": "(stereo not given)", "inhibition": "1.62% (inactive)"},
      {"compound": "CC(C)n1cnc2c(Nc3ccc(N4CCOCC4)cc3)nc(Nc3ccncc3)nc21", "inhibition": "4.78% (inactive)"},
      {"compound": "Cc1cc(NCCO)nc(Nc2nccc3ccccc23)n1", "inhibition": "-10.4% (inactive)"},
      {"compound": "CC(=O)Nc1ccc(Nc2ncnc3c2nc(NCCN2CCOCC2)n3C(C)C)cc1", "inhibition": "-3.14% (inactive)"},
      {"compound": "Cn1c(C2COc3ccccc3O2)nc2ccc(-c3cn[nH]c3)cc21", "note": "(stereo not given)", "inhibition": "8.71% (inactive)"},
      {"compound": "COc1cc(Nc2nc(Nc3cccc(N(C)C)c3)nc3nc[nH]c23)cc(OC)c1OC", "inhibition": "27% (inactive)"},
      {"compound": "O=C(NCc1nc2ccccc2[nH]1)c1cc(N2CCCC2CO)nc2ccccc12", "note": "(stereo not given)", "inhibition": "7.25% (inactive)"},
      {"compound": "O=C1CCCN1CCCNc1cc(NCc2cccnc2)ncn1", "inhibition": "2.26% (inactive)"},
      {"compound": "CC(=O)c1cccc(-c2nc3ccc(C(=O)NCCO)cc3s2)c1", "inhibition": "0.91% (inactive)"},
      {"compound": "COc1cc(Nc2nc(NCc3cccc(C(F)(F)F)c3)c3ncn(-c4ccsc4)c3n2)cc(OC)c1OC", "inhibition": "15.7% (inactive)"},
      {"compound": "O=C(Cc1cccc(Br)c1)Nc1cnn(-c2cccc(C(=O)Nc3ccc(N4CCOCC4)cc3)c2)c1", "inhibition": "-2.11% (inactive)"},
      {"compound": "CC(C)n1cnc2c(NCc3cccc(C(F)(F)F)c3)nc(Nc3ccc(OC(F)(F)F)cc3)nc21", "inhibition": "-3.35% (inactive)"},
      {"compound": "Cc1noc(C)c1-c1nc(NC2CC2)c2ncn(-c3ccsc3)c2n1", "inhibition": "-7.13% (inactive)"},
      {"compound": "O=C(NCc1ccccc1)c1cnc(NCc2ccc3c(c2)OCO3)s1", "inhibition": "-19.1% (inactive)"},
      {"compound": "CCCNc1nc(-c2cccc(C(C)=O)c2)nc2nc[nH]c12", "inhibition": "6.62% (inactive)"},
      {"compound": "COc1ccc(CCNc2cc(NCc3cccnc3)nc(N)n2)cc1", "inhibition": "-6.16% (inactive)"},
      {"compound": "CCCNC(=O)c1csc(Nc2nc3ccccc3n2C)n1", "inhibition": "-7.28% (inactive)"},
      {"compound": "c1csc(-c2ccnc(Nc3ccc(N4CCOCC4)cc3)n2)c1", "inhibition": "13.2% (inactive)"},
      {"compound": "COc1cc(Nc2ncnc3c2nc(N2CCN(Cc4ccc5c(c4)OCO5)CC2)n3C(C)C)cc(OC)c1OC", "inhibition": "10.6% (inactive)"}
    ]}
  ]
}
